Measured values published in PubChem BioAssay (NCI).
This is part of a sample that, as a whole, favours compounds with a hit. Of some 79,000 tested, about 15% had one in any assay. Calls of active or inactive are those of the source. Cut-off read from the data, not from the text of the source: active = growth inhibition above about 70%; inactive = the rest. Where a SMILES comes first, the peptide text is derived from it. The star is where a group is joined. For = O=C*

Experiment: NCI Yeast Anticancer Drug Screen. Data for the rad50 strain (AID 155);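 note: 0% = growth of vehicle-only cultures of the same strain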
Conditions: S. cerevisiae rad50 strain growth inhibition; at 50.0 µM; active compounds read high
Method in brief: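 Compounds were tested on a yeast strain with an engineered DNA damage repair alteration; the reported value is growth inhibition normalised to vehicle treatment.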
With `CCC(C)C=O` (stereo not given) the growth inhibition was 3.9% (inactive).
For `CCCCCCCCC(=O)OCC(=O)c1ccc(-c2ccccc2)cc1`, the growth inhibition was 10.8% (inactive).
With `CCNc1nnc(N=Nc2ccccc2)s1` the growth inhibition was 0.5% (inactive).
In the case of `CC(=O)OC(C(=O)Nc1ccc(Br)cc1)c1ccccc1` (stereo not given), the growth inhibition is reported as 4.7% (inactive).
In the case of `CCN(CC)CCCn1cnc2ncccc2c1=O`, the growth inhibition is reported as -12.3% (inactive).
In the case of `CCC(C)C1CCCCC1OC(=O)CCl` (stereo not given), the growth inhibition is reported as -5.45% (inactive).
With `Cc1ccc(S(=O)(=O)CC(=O)CC(=O)C(=O)Nc2ccc(C)cc2C)cc1` the growth inhibition was 2.15% (inactive).
For `COC(=O)c1cc2ccc1OCC#CC#CCOc1ccc(cc1C(=O)OC)OCC#CC#CCO2`, the growth inhibition was -1.9% (inactive).
For `O=C(O)c1ccc2c(Cl)ccc3c2c1CC3`, the growth inhibition was 11.7% (inactive).
With `COc1ccc(NC(=O)C2C(=O)N(c3ccc(OC)cc3)C(=O)/C2=N\N)cc1` (stereo not given) the growth inhibition was 11.6% (inactive).
With `CCOC(=O)CCC(NC(=O)c1ccc(N(C)C=O)cc1)C(=O)OCC` (stereo not given) the growth inhibition was 10.9% (inactive).
With `Cc1ccc(CCS(=O)(=O)N=[N+]=[N-])cc1` the growth inhibition was 1.45% (inactive).
For `C=CCOc1cc2c(cc1C(C)c1ccc(OC)cc1)OCO2` (stereo not given), the growth inhibition was 12.3% (inactive).
For `Brc1cccc2ccc3ccccc3c12`, the growth inhibition was 23.2% (inactive).
For `CCNC(=O)Nc1nc2ccccc2s1`, the growth inhibition was -27.8% (inactive).
In the case of `CCN(CC)CCCC(C)NCCCN` (stereo not given), the growth inhibition is reported as -7.15% (inactive).
For `O=C(OCc1ccccc1CN1CCCC1)c1cccc(Cl)c1`, the growth inhibition was 2.8% (inactive).
For `COc1ccc2c(c1)CCC1=C2CC2C(=O)C1(C)CCC2(C)OC(C)=O` (stereo not given), the growth inhibition was -4.35% (inactive).
In the case of `CSCCC(NC(=O)C(Cc1ccccc1)NC=O)C(=O)O` (stereo not drawn) (For-Phe-Met-OH; configuration not given here), the growth inhibition is reported as -12.1% (inactive).
With `COC(=O)/C(C#N)=C/c1cccnc1` the growth inhibition was -10.1% (inactive).
For `CCOC(=O)Oc1ccc(Cl)cc1Cl`, the growth inhibition was 3.2% (inactive).
With `COC(=O)c1nc(N)nc(C(=O)OC)c1C(=O)c1c(C)[nH]c2ccccc12` the growth inhibition was -9.85% (inactive).
For `CN1C(C(=O)Nc2ccccn2)=C(O)c2ccccc2S1(=O)=O`, the growth inhibition was 5% (inactive).
For `OCC(O)C(O)C(O)c1nn(-c2ccc(Cl)cc2)c2nc3cc(Cl)c(Cl)cc3nc12` (stereo not given), the growth inhibition was 1.85% (inactive).
In the case of `Cc1ccc(NC(=S)NC(=O)c2ccccc2)cc1`, the growth inhibition is reported as 10.9% (inactive).
With `Cc1cccc(/C=N/NC(=S)NCCc2ccccn2)n1` the growth inhibition was -17.4% (inactive).
For `CC(=O)NC(CCCCNC(=O)OC(C)(C)C)C(=O)O` (stereo not given), the growth inhibition was -31.9% (inactive).
With `Nc1nc(Cl)nc(Cl)n1` the growth inhibition was -53.7% (inactive).
With `Cc1ccc2c(c1)nc(N)n[n+]2[O-]` the growth inhibition was 2.85% (inactive).
With `NC(=S)N/N=C/C=C/c1ccco1` the growth inhibition was 8.9% (inactive).
In the case of `CC(=O)Nc1c(OC(C)=O)ccc2cc(Br)ccc12`, the growth inhibition is reported as -0.15% (inactive).
With `C/C(=N\NS(=O)(=O)c1ccc(N)cc1)c1ccc(C)cc1C` the growth inhibition was -12.9% (inactive).
For `COC(=O)/C(C=Nc1ccccc1)=C(/C)O`, the growth inhibition was 7.35% (inactive).
In the case of `CC(=O)NNc1nc(C)c(C(=O)/C=C/c2ccc(/C=C/C(=O)c3sc(NNC(C)=O)nc3C)cc2)s1`, the growth inhibition is reported as -29.6% (inactive).
With `C[n+]1cccc(C(=O)c2ccccc2)c1` the growth inhibition was 6.4% (inactive).
With `S=c1nn[nH]n1-c1cccc2ccccc12` the growth inhibition was 4.7% (inactive).
In the case of `CCCCCC(=C/c1ccccc1)/C=N/N1CCN(/N=C/C(=C/c2ccccc2)CCCCC)CC1`, the growth inhibition is reported as 32.1% (inactive).
In the case of `CCCCNCCCNCCCC`, the growth inhibition is reported as 4.95% (inactive).
With `CC(C)(C)C1(C#N)C(=O)N(c2ccc(Cl)cc2)C12c1ccccc1-c1ccccc12` (stereo not given) the growth inhibition was 4.55% (inactive).
For `CC12NC(=O)NC1(C)NC(=O)N2` (stereo not given), the growth inhibition was -8.85% (inactive).

Experiment: NCI Yeast Anticancer Drug Screen. Data for the mec2-1 strain (AID 157)
Conditions: S. cerevisiae mec2-1 strain, at 50.0 µM, active compounds read high
Method in brief: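 Using mec2-1 yeast: add compound, measure growth, express inhibition versus vehicle-treated cultures.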
In the case of `CCC(C)C=O` (stereo not given), the growth inhibition is reported as -6.3% (inactive).
With `CCCCCCCCC(=O)OCC(=O)c1ccc(-c2ccccc2)cc1` the growth inhibition was -15.3% (inactive).
With `CCNc1nnc(N=Nc2ccccc2)s1` the growth inhibition was 12.8% (inactive).
For `CC(=O)OC(C(=O)Nc1ccc(Br)cc1)c1ccccc1` (stereo not given), the growth inhibition was -3.95% (inactive).
For `CCN(CC)CCCn1cnc2ncccc2c1=O`, the growth inhibition was -5.7% (inactive).
With `CCC(C)C1CCCCC1OC(=O)CCl` (stereo not given) the growth inhibition was -14.8% (inactive).
In the case of `Cc1ccc(S(=O)(=O)CC(=O)CC(=O)C(=O)Nc2ccc(C)cc2C)cc1`, the growth inhibition is reported as -9.2% (inactive).
In the case of `COC(=O)c1cc2ccc1OCC#CC#CCOc1ccc(cc1C(=O)OC)OCC#CC#CCO2`, the growth inhibition is reported as 5.5% (inactive).
With `O=C(O)c1ccc2c(Cl)ccc3c2c1CC3` the growth inhibition was -0.8% (inactive).
With `COc1ccc(NC(=O)C2C(=O)N(c3ccc(OC)cc3)C(=O)/C2=N\N)cc1` (stereo not given) the growth inhibition was -19.4% (inactive).
With `CCOC(=O)CCC(NC(=O)c1ccc(N(C)C=O)cc1)C(=O)OCC` (stereo not given) the growth inhibition was -6.8% (inactive).
In the case of `Cc1ccc(CCS(=O)(=O)N=[N+]=[N-])cc1`, the growth inhibition is reported as -11.8% (inactive).
With `C=CCOc1cc2c(cc1C(C)c1ccc(OC)cc1)OCO2` (stereo not given) the growth inhibition was 0.75% (inactive).
With `Brc1cccc2ccc3ccccc3c12` the growth inhibition was 19% (inactive).
For `CCNC(=O)Nc1nc2ccccc2s1`, the growth inhibition was -13% (inactive).
For `CCN(CC)CCCC(C)NCCCN` (stereo not given), the growth inhibition was -9.05% (inactive).
In the case of `O=C(OCc1ccccc1CN1CCCC1)c1cccc(Cl)c1`, the growth inhibition is reported as -3.75% (inactive).
For `COc1ccc2c(c1)CCC1=C2CC2C(=O)C1(C)CCC2(C)OC(C)=O` (stereo not given), the growth inhibition was -11.1% (inactive).
For `CSCCC(NC(=O)C(Cc1ccccc1)NC=O)C(=O)O` (stereo not drawn) (For-Phe-Met-OH; configuration not given here), the growth inhibition was -26.9% (inactive).
For `COC(=O)/C(C#N)=C/c1cccnc1`, the growth inhibition was -7.65% (inactive).
In the case of `CCOC(=O)Oc1ccc(Cl)cc1Cl`, the growth inhibition is reported as 14.1% (inactive).
With `COC(=O)c1nc(N)nc(C(=O)OC)c1C(=O)c1c(C)[nH]c2ccccc12` the growth inhibition was -20% (inactive).
In the case of `CN1C(C(=O)Nc2ccccn2)=C(O)c2ccccc2S1(=O)=O`, the growth inhibition is reported as 15.5% (inactive).
In the case of `OCC(O)C(O)C(O)c1nn(-c2ccc(Cl)cc2)c2nc3cc(Cl)c(Cl)cc3nc12` (stereo not given), the growth inhibition is reported as -28.6% (inactive).
In the case of `Cc1ccc(NC(=S)NC(=O)c2ccccc2)cc1`, the growth inhibition is reported as 4.95% (inactive).
With `Cc1cccc(/C=N/NC(=S)NCCc2ccccn2)n1` the growth inhibition was -33.8% (inactive).
For `CC(=O)NC(CCCCNC(=O)OC(C)(C)C)C(=O)O` (stereo not given), the growth inhibition was -42.2% (inactive).
In the case of `Nc1nc(Cl)nc(Cl)n1`, the growth inhibition is reported as -59.5% (inactive).
For `Cc1ccc2c(c1)nc(N)n[n+]2[O-]`, the growth inhibition was -14.7% (inactive).
In the case of `NC(=S)N/N=C/C=C/c1ccco1`, the growth inhibition is reported as 0.25% (inactive).
In the case of `CC(=O)Nc1c(OC(C)=O)ccc2cc(Br)ccc12`, the growth inhibition is reported as 20.9% (inactive).
In the case of `C/C(=N\NS(=O)(=O)c1ccc(N)cc1)c1ccc(C)cc1C`, the growth inhibition is reported as -19.6% (inactive).
In the case of `COC(=O)/C(C=Nc1ccccc1)=C(/C)O`, the growth inhibition is reported as 5.1% (inactive).
With `CC(=O)NNc1nc(C)c(C(=O)/C=C/c2ccc(/C=C/C(=O)c3sc(NNC(C)=O)nc3C)cc2)s1` the growth inhibition was -3.4% (inactive).
With `C[n+]1cccc(C(=O)c2ccccc2)c1` the growth inhibition was -4.8% (inactive).
In the case of `S=c1nn[nH]n1-c1cccc2ccccc12`, the growth inhibition is reported as 1.9% (inactive).
With `CCCCCC(=C/c1ccccc1)/C=N/N1CCN(/N=C/C(=C/c2ccccc2)CCCCC)CC1` the growth inhibition was 10.8% (inactive).
With `CCCCNCCCNCCCC` the growth inhibition was -3.4% (inactive).
In the case of `CC(C)(C)C1(C#N)C(=O)N(c2ccc(Cl)cc2)C12c1ccccc1-c1ccccc12` (stereo not given), the growth inhibition is reported as 9.55% (inactive).
With `CC12NC(=O)NC1(C)NC(=O)N2` (stereo not given) the growth inhibition was -6.3% (inactive).
